Screen size: about 94,000 compounds; about 280 (0.3%) were called active. This is one part of a sample in which actives are shown more often than they occur.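 The calls were made as follows: active = activation above 40%, about the mean plus 3 SD, also judged a hit on visual image review; inconclusive = activation above 40% but not a hit on visual review; inactive = activation not above 40% and no visual hit.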

This experiment in a line: enhancers of NFkB p65 translocation in HUVEC – imaging, IL-1B stimulus, high-content imaging, primary screen (AID 819).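 Also: percent activation is computed from the nuclear over cytoplasmic p65 intensity ratio.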 The note with it: HUVEC IL-1B NFkB p65 nuclear translocation imaging; at 2 µM; hits give high values.
As to `Cc1nn(C)c(Oc2ccccc2)c1[N+](=O)[O-]`, the activation is -6.86% (inactive). As for `NC(=NC(=O)c1ccccc1)N1CCOCC1`, the activation is 3.72% (inactive). As to `CC(=O)c1ccc(Oc2cc(C)nc(-n3nc(C)cc3C)n2)cc1`, the activation was -11.2% (inactive).

Take `CCOc1ccc(C(CCc2ccccc2)NC(=O)c2ccc(OC)c(OC)c2)cc1OCC` (stereo unspecified): the activation is -8.44% (inactive). As for `c1ccc(-n2ncc3c(N4CCCC4)ncnc32)cc1`, the activation is 12.2% (inactive). For `Cc1sc(NC(=S)NC(=O)c2cccs2)nc1-c1ccc(CC(C)C)cc1` the value was 17.4% (inactive). For `O=C(/C=C/Nc1ccccc1OC(F)(F)F)C(F)(F)F` the value was 10.9% (inactive). Regarding `CCCOn1c(-n2nc(C)cc2C)nc2ccccc2c1=O`, the activation was 121% (active). For `Cc1cccc(C)c1-n1c(C)cc(/C=C2\C(=O)NN(c3ccccc3)C2=O)c1C` the value was -7.75% (inactive); for `CC(C)CNC(=S)NNC(=O)c1ccccc1OC(F)F`, -19% (inactive); for `COC(=O)CNC(c1ccccc1Cl)c1cc(Br)ccc1NC(=O)CCN1CCOCC1` (stereo unspecified), 0.94% (inactive). For `COc1ccc(OC)c(C(=O)c2coc3ccc(O)c(CN4CCOCC4)c23)c1` the value was -5.05% (inactive); for `Cc1ccccc1-n1c(C)cc(/C=N/NC(=O)c2ccc(CN3CCOCC3)cc2)c1C`, 20.5% (inactive). As to `CCOC(=O)CC(=O)CSc1nc(-c2ccccc2)cc(-c2ccc(Cl)cc2)c1C#N`, the activation was 5.19% (inactive).

Take `CCN1CCN(Cc2nc3c(c(=O)n(C)c(=O)n3C)n2CC(=O)c2ccccc2)CC1`: the activation is 21.5% (inactive). For `COc1ccc(NC(=O)Cn2c(-c3ccc(OC)cc3)cn(-c3ccc(C)cc3)c2=O)cc1` the value was 5.6% (inactive).

For `COc1ccc(C(=O)n2nc(-c3ccc(Cl)cc3)nc2N)cc1OC`, the activation was 41.4% (active).

Consider `CCN(CC)S(=O)(=O)c1ccc(N2CCOCC2)c(C(=O)O)c1`, for which the activation was 11.9% (inactive). For `O=C(CCn1c(SCC(=O)c2ccccc2)nc2ccccc2c1=O)NCc1ccc(F)cc1` the value was 2.29% (inactive).

Regarding `CC(C)(CCl)C(=O)Nc1ccc(Sc2ccc(F)cc2)cc1`, the activation was -5.55% (inactive).

For `Cc1cccc(N2CCN(C(=O)CN(C)S(=O)(=O)c3ccc4c(c3)CCC(=O)N4)CC2)c1C`, the activation was -2.04% (inactive). For `Cc1[nH][nH]c(=O)c1C(c1ccc(-c2ccc(Cl)cc2)o1)c1c(C)[nH][nH]c1=O` the value was 49.6% (active).

Turning to `O=C(Cc1ncc(C(F)(F)F)cc1Cl)Nc1cccc(Br)c1`, the activation was 13.4% (inactive). For `CCOC(=O)C1=NNC2(c3ccc(Cl)cc3)C(=O)N(c3cc(C)cc(C)c3)C(=O)C12` (stereo unspecified) the value was -2.6% (inactive). For `COc1cccc(/C=N/NC(=O)C(=O)N2CCCC2)c1` the value was -4.21% (inactive). For `COc1ccc(CCNC(=S)NC(=O)/C=C/c2ccc(C)cc2)cc1OC` the value was -6.74% (inactive); for `CC12c3ccccc3C(c3ccccc31)C1C(=O)N(Cc3cccnc3)C(=O)C12` (stereo unspecified), -8.61% (inactive).

In the case of `O=C(c1ccccn1)c1ncc(C(F)(F)F)cc1Cl`, the activation was -0.58% (inactive). For `Cc1cccc(-n2ncc(C#N)c2-n2cccc2)c1` the value was -2.16% (inactive); for `C=CCn1c(Cn2nnc3ccccc32)nnc1SCC(=O)N/N=C/c1cc(Br)cc(OC)c1O`, -7.49% (inactive).

Turning to `CCN(CC)CCNc1ccc(Cl)cc1[N+](=O)[O-]`, the activation was 11.6% (inactive). Take `CC(C)OC(=O)c1c(NC(=O)c2ccco2)sc2c1CCCC2`: the activation is -2.72% (inactive). Turning to `O=c1c(-c2ccc3c(c2)OCCO3)c(C(F)(F)F)oc2cc(O)cc(O)c12`, the activation was 9.87% (inactive). For `O=C1c2ccccc2C(=O)c2c1cccc2N1CCN(CCO)CC1` the value was 11.4% (inactive). `O=C(Cc1ccc(S(=O)(=O)N2CCOCC2)s1)NCCC(c1ccccc1)c1ccccc1`: the activation is 7.66% (inactive). For `CCOC(=O)c1c(NC(=S)NC(=O)c2ccco2)sc2c1CCCC2` the value was 53.7% (active); for `c1ccc(-c2csc(N3CCc4ccccc4C3)n2)cc1`, -1.32% (inactive). As for `C/C(=N\NC(=O)c1ccc(C)cc1)C1C(=O)c2ccccc2C1=O`, the activation is -6.49% (inactive). `CCOC(=O)c1cnc(-c2ccccc2)nc1Oc1ccc(C)cc1`: the activation was -7.86% (inactive). For `Cc1nc2ccccc2c(-c2ccccc2)c1C(=O)c1ccccc1` the value was 9.37% (inactive); for `COc1ccc2c(c1OC)C(=O)OC2c1c(O)nc(SC)n(-c2ccccc2)c1=O` (stereo unspecified), 1.27% (inactive); for `O=C(N/N=C/C=C/c1ccccc1)C1CC1(c1ccccc1)c1ccccc1` (stereo unspecified), 4.51% (inactive). Take `CCN(CC)c1nc(-c2ccccc2)cc(C(F)(F)F)c1C#N`: the activation is 1.7% (inactive). For `CCOc1cc(/C=C2/N=C(c3ccc(C(C)(C)C)cc3)OC2=O)cc(Cl)c1OS(C)(=O)=O` the value was 15.4% (inactive); for `CC(=O)NS(=O)(=O)c1ccc(NC(=S)NC(=O)C(C)(C)C)cc1`, 4.05% (inactive); for `COc1ccccc1OCCNc1cc(N2CCOCC2)ccc1[N+](=O)[O-]`, 7.12% (inactive). For `Cc1ccc(NC(=O)C(C)c2cccc(C(=O)c3ccccc3)c2)cc1` (stereo unspecified) the value was -0.9% (inactive); for `COc1ccc(OCC(=O)NN2Cc3ccccc3C2=N)cc1`, 12.3% (inactive); for `Cc1ccc2c(c1)N(CC(=O)N(Cc1ccccn1)Cc1ccco1)C(=O)C(C(C)C)O2` (stereo unspecified), -18% (inactive). Regarding `O=C(CN1CCSCC1)N/N=C/c1ccc(F)cc1F`, the activation was 6.22% (inactive). For `CCCC1NC(=O)NC(C)=C1C(=O)OCC` (stereo unspecified) the value was -16.9% (inactive).

For the compound `ONC(=Nc1ccc(Cl)cc1)c1ccccc1Cl`, the activation was 16.3% (inactive).

Turning to `CC(C)(C)Cc1nnc(NC(=O)c2cc(-c3ccccc3)nc3ccccc23)s1`, the activation was 41.2% (active).

For `Cc1cccc(N(C(=O)Cc2cccs2)C(C(=O)NC2CCCC2)c2ccsc2)c1` (stereo unspecified), the activation was -6.52% (inactive). `COc1cccc(-c2cc(C(=O)N/N=C/c3ccc(OC)c(COC(C)=O)c3)c3ccccc3n2)c1`: the activation was 0.06% (inactive). For `O=C(CCc1ccc(S(=O)(=O)NC2CCCCC2)cc1)NCc1ccccc1` the value was 1.98% (inactive); for `CCOn1c(SC(C)C)nc2ccccc2c1=O`, -7.95% (inactive); for `CCOc1ccccc1C(=O)NCc1ccco1`, 8.02% (inactive). For `COc1ccc(C(=O)Nc2nc(-c3ccc(OC)cc3)c(-c3ccc([N+](=O)[O-])cc3)s2)cc1` the value was 1.5% (inactive); for `O=C(Nc1cccc(Cl)c1)Nc1nnc(-c2ccccc2)o1`, -2.48% (inactive); for `CC(Oc1ccc(Cl)cc1Cl)C(=O)/C=C/N(C)C` (stereo unspecified), 4.7% (inactive).

As to `CC(C)NC(=O)NC(=O)COC(=O)c1ccc(NC(=O)CC#N)cc1`, the activation is 5.58% (inactive). For `COCC(C)NC(=O)c1ccc(-n2nc(C(F)(F)F)cc2-c2cccs2)cc1` (stereo unspecified) the value was 15.7% (inactive); for `CCN(CC)C(=O)CSC1c2ccccc2C(=O)N1c1ccccc1` (stereo unspecified), 16.1% (inactive). For `CC(=O)c1ccc2c(ccc3ccccc32)c1` the value was 8.21% (inactive). For `Cc1cccc(C)c1NC1=NC(=S)N(c2ccc(N(C)C)cc2)C1(C)C` the value was -11.7% (inactive); for `O=C(Nc1ccc(Br)c2cccnc12)c1ccc(Cn2cc([N+](=O)[O-])cn2)o1`, 25.7% (inactive). Consider `COc1ccc(C(=O)Cc2cnn(-c3ccccc3)c2)c(O)c1`, for which the activation is 52.4% (active). For `CCCN1Cc2cccc(C(=O)Nc3ccc(S(=O)(=O)N4CCCCCC4)cc3)c2C1=O` the value was 7.44% (inactive); for `COC(=O)CSc1nnc(-c2cccnc2)o1`, -7.95% (inactive); for `O=S(=O)(c1ccc(F)cc1)n1ccc(-c2cnc(-c3ccccc3)s2)n1`, 5.1% (inactive).

These data come from PubChem BioAssay AID819 (Columbia University Molecular Screening Center, 2007).
